Compound activity: PubChem BioAssay, Buhrlage Lab, Dana-Farber Cancer Institute and Novartis Institutes for BioMedical Research (Cambridge, Mass)
USP28 inh – inhibitors of human USP28 deubiquitinase | inhibition, % at 25 µM | purified USP28, Ub-rhodamine cleavage fluorescence, 30 min | actives 3% (n = 47,000) | AID 1645857, 2021
USP17 block – inhibitors of human USP17 deubiquitinase. inhibition, % at 50 µM. purified USP17, Ub-rhodamine cleavage fluorescence, 3 h. Ubiquitin carboxyl-terminal hydrolase 17-like protein 5 (Homo sapiens), A8MUK1. actives 6.5% (n = 47,000)
USP30 inh – inhibitors of human USP30 deubiquitinase | Ubiquitin carboxyl-terminal hydrolase 30 (Homo sapiens), Q70CQ3 | purified USP30, Ub-rhodamine cleavage fluorescence | inhibition, % at 25 µM | actives 5.3% (n = 47,000) | AID 1645860, 2021
Target sequence (Q70CQ3 whole entry, looked up): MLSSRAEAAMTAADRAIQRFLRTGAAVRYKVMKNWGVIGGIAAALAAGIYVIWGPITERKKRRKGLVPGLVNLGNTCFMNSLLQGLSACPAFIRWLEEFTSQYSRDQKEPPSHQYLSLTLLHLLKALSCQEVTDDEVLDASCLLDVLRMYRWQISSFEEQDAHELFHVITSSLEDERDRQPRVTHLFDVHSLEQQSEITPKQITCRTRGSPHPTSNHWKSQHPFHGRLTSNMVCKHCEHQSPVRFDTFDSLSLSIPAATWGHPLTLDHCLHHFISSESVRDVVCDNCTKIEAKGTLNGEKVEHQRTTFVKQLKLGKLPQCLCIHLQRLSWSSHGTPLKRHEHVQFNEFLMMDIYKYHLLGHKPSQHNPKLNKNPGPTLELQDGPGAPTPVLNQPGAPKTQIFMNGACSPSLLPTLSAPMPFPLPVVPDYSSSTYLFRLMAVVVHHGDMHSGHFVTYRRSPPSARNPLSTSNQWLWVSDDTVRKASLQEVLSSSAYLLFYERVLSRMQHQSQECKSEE
* = called active by the depositor; . = no result shown. Hits are enriched below; roughly 11% of the tested compounds scored in any of these assays. No stated cut-off is given here; in the data, active means inhibition above about 30%; inactive means the rest.

SMILES	USP28 inh	USP17 block	USP30 inh
CO[C@H]1/C=C/C=C\C=C\C[C@@H](OC(=O)[C@H](C)NC(=O)C2CCCCC2)[C@H](C)[C@@H](O)/C(C)=C\CCC2=CC(=O)C=C(NC(=O)C1)C2=O	3.8	45.7*	-13.6
O=C(NCc1ccc2c(c1)OCO2)c1cc2c(s1)CCC2	44.1*	47.9*	29.6
CCCn1cc2c3c(cccc31)CN(C(=O)C(C)(C)C)CC2	-112.0	-112.3	-390.0
COc1ccc(S(=O)(=O)N2CCC3(CC2)CC3c2nc(-c3cccnc3)no2)c(C)c1 (centres undefined)	4.7	19.0	36.3*
N#Cc1c(-c2ccc3c(c2)OCO3)ccn2nc(-c3ccco3)nc12	-0.5	-0.9	-173.8
CCOCCCN1C(=O)C2C(C(=O)Nc3cc(Cl)cc(Cl)c3)C3C=CC2(O3)C1C(=O)NC1CCCCC1 (centres undefined)	-0.6	11.0	-11.5
O=C(CSc1nc2ccccc2n1S(=O)(=O)c1ccc(Br)cc1)NCCc1ccccc1	16.4	-29.9	-95.8
COc1ccc(CCn2c(-c3ccccc3)cn3c4c(=O)n(C)c(=O)n(C)c4nc23)cc1OC	16.5	9.9	38.6*
Cc1cccc(C(=O)N2CCCC(COc3ccc(C(=O)NC4CC4)cc3)C2)c1 (centres undefined)	11.2	16.5	14.0
Cn1c(=O)c(C(=O)Nc2ccc(F)cc2)cc2cccnc21	-7.5	4.4	-7.6
CCCCCC(=O)N1CC(=O)N(CCCc2ccccc2)CC(O)C1 (centres undefined)	-15.5	1.0	16.8
CN(C)C(=O)N1Cc2ccccc2C2(CCNCC2)C1	15.5	21.8	30.7*
Cn1c(=O)cc(SCC(=O)NC2CCN(Cc3ccccc3)CC2)c2ccc(Cl)cc21	18.4	33.5*	50.2*
CSc1ncccc1C(=O)N1CCc2cc(-c3ccno3)ccc21	-31.1	-82.8	-115.5
CCc1nc(SCC(=O)NC2CCCCC2)c2oc3ccccc3c2n1	-7.0	-0.3	6.4
Cc1ccc(C)c(CNC(=O)c2cnc(-c3ccccc3)nc2-c2ccncc2)c1	-78.9	-28.5	-307.8
O=C(NCc1cnc(C2CCCCO2)nc1)c1ccn[nH]1 (centres undefined)	-1.2	-0.2	5.5
O=C(/C=C/c1ccco1)Nc1nc2c(s1)COCC2	-16.5	-46.8	-230.5
Cc1ccc(CC(=O)NC(C)(C)c2nc3c(c(C(N)=O)n2)OCO3)cc1	1.1	5.2	6.7
CCCn1nccc1C(=O)N1[C@@H](CNC(C)=O)C[C@]2(C)[C@H]1CCCC[C@]2(C)O	6.7	2.4	19.0
COc1ccccc1C(=O)NCC(c1ccc2c(c1)CCN2C)N1CCCCC1 (centres undefined)	-22.7	-5.9	-11.4
CC(C)c1cc(NCc2cccnc2)n2nc(-c3cccnc3)nc2n1	.	-0.1	.
Cc1cc(C)n(CC(=O)NCc2cccc(Cl)c2)c1-c1nc(C2CC2)no1	12.2	18.8	0.2
O=C(Cc1ccc(-n2c(=O)c3ccccc3n(CC(=O)NCCC3=CCCCC3)c2=O)cc1)NCCc1ccccc1	-23.5	6.2	-34.6
O=C(c1ccc2c(c1)N(Cc1ccccc1F)C(=O)c1ccccc1S2)N1CCCC1	12.8	10.9	14.8
SMILES	USP28 inh	USP17 block	USP30 inh
COc1ccc(C2CC(=O)N(Cc3ccccc3F)c3ccccc3S2(=O)=O)cc1OC (centres undefined)	-0.2	36.4*	-59.4
O=C(Nc1ccc2ccccc2n1)c1ccc(Cl)cc1	12.4	30.1*	62.5*
O=C(/C=C/c1ccc2c(c1)OCO2)NCc1ccc2c(c1)OCO2	21.5	25.3	32.5*
O=C(CCCc1nc(-c2ccccc2Cl)no1)Nc1ccccc1F	4.4	-1.4	0.0
O=C(COC(=O)C(Cc1ccccc1)NC(=O)c1ccccc1)NCc1ccc2c(c1)OCO2 (centres undefined)	2.1	46.8*	10.1
CC(Oc1ccc(Cl)cc1)C(=O)Nc1ccc2c(c1)CCC2 (centres undefined)	17.6	25.0	31.8*
COc1ccc(Cl)cc1C(=O)CN1C(=O)COc2cc(C(=O)N3CCN(CCO)CC3)ccc21	-6.3	-9.4	-0.7
Cc1ccc(Cn2cc(SCC(=O)Nc3ccc(F)cc3F)c3ccccc32)cc1	5.5	31.8*	21.5
C[C@H]1CCN(C(=O)Nc2cccc(N(C)C)c2)[C@@H](Cc2ccccc2)c2nc3ccccc3n21	-39.8	-14.5	-119.7
CN(C)C(=O)N1C[C@@H]2c3nccn3-c3ccccc3[C@@H]2C1	-7.3	1.7	-0.2
O=C(c1cc2c(s1)-c1ccccc1S(=O)(=O)C2)N1CCN(c2ccccc2F)CC1	25.2	11.0	26.1
CCc1noc(C)c1C(=O)Nc1nnc(C2CC2)s1	-1.4	-0.1	-1.7
COc1nc2ccc(C)cc2cc1-c1noc(-c2cccnc2)n1	-23.9	-24.6	-111.3
COc1ccc(CCn2c(=O)[nH]c3cc(C(=O)NCc4ccco4)ccc3c2=O)cc1OC	-0.6	-10.8	7.4
CC(Oc1ccc(F)cc1)C(=O)Nc1cccc2cccnc12 (centres undefined)	19.4	15.5	23.2
Cc1c(C)c2cc(Cl)c3c(c2oc1=O)CN(Cc1ccc(F)cc1)CO3	4.3	10.1	7.4
CCc1ccccc1NC(=O)CCn1nc(C)c(S(=O)(=O)N2CCOCC2)c1C	-3.8	0.4	1.4
Cc1ccc(CN2C[C@H]3C[C@H](C(=O)N4CCOCC4)[C@@H](C2)O3)cc1	6.5	7.0	9.3
COc1ccc(CCNC(=O)c2ccc(CSc3nc4ccncc4[nH]3)cc2)cc1OC	33.5*	-17.3	-8.5
Cc1cccc(NC(=O)C(=O)NCC(c2cccnc2)N2CCc3ccccc3C2)c1 (centres undefined)	6.7	25.4	-17.6
O=C(CSc1nnc(-c2sccc2-n2cccc2)o1)c1ccc(Cl)cc1	6.4	33.0*	15.0
COc1ccccc1[C@]12C[C@H]1CN(C(=O)Nc1ccncc1)c1cccnc1C2=O	7.2	15.4	33.9*
Cc1c(-c2nnc(-c3ccccn3)o2)nnn1-c1cccc(Cl)c1	94.2*	11.4	69.5*
O=C(NCc1ccc(Cl)cc1)C1=NOC2(CCNC2)C1 (centres undefined)	2.2	.	2.8
Cc1ccc(C(=O)N(Cc2ccccc2)Cc2nc3nc(C)cc(C)n3n2)cc1	0.5	0.0	-0.2
SMILES	USP28 inh	USP17 block	USP30 inh
Cc1ccccc1CS(=O)(=O)N1CCC(C(=O)N2CCC(C)CC2)CC1	10.9	20.3	27.4
CCn1c(CNC(=O)c2ccccc2F)nnc1SCC(=O)N1CCOCC1	-0.1	0.1	-7.0
Cc1ccc(C(=O)NCCc2nnc3ccc(SCc4c(F)cccc4Cl)nn23)cc1	15.7	5.9	30.2*
CC(C)c1ccc(C(C(=O)NC2CCCCC2)N(C(=O)c2cnccn2)c2cccc(F)c2)cc1 (centres undefined)	15.6	27.9	65.5*
COC(=O)c1cccnc1-n1c(=O)c2cccnc2n(CC(=O)Nc2c(C)cccc2C)c1=O	-13.6	-12.8	-9.3
Cc1nn(-c2ccc(F)cc2)c(C)c1S(=O)(=O)N1CCN(c2ccccn2)CC1	3.6	24.1	37.5*
O=C(Nc1ccccc1)/C(=C/c1ccco1)n1nnnc1-c1ccccc1	-16.4	-7.4	-69.2
O=C1COc2ccc(C(=O)COC(=O)CCc3nc4ccccc4s3)cc2N1	32.4*	48.1*	30.0*
COc1cccc2c1C(=O)c1ccc3c(c1C2=O)C(=O)C[C@@H](C)[C@@H]3O	9.8	44.5*	-8.2
